Data reported in PubChem BioAssay AID2216 (Broad Institute, 2009).
Hit rate of the full screen: of about 300,000 compounds, about 3,300 (1.1%) were called active. Roughly 6% stayed inconclusive and do not appear here. The full list was thinned out, with actives kept by preference. A number with no mark means an inactive call.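 The calls were made as follows: active = more than half of the replicate wells show a fall in the fluorescence ratio signal beyond about 16% (limit read from the data, passing the limit was not always enough); inconclusive = exactly half of the replicate wells pass the set limit; inactive = fewer than half of replicates pass the limit.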

Test system: Ran GTPase (GTP-bound) - importin-beta complex
Test: disruptors of Ran-importin-beta complex formation – biochemical, FRET, CFP-Ran, YFP-importin-beta, homogeneous, primary screen (AID 2216);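 also: 0% = DMSO wells and 100% = Ran loaded with GDP instead of GTP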
Conditions: cell-free CFP-Ran/YFP-importin-beta FRET ratio; stronger effect = higher value; concentration not given here

Structure (SMILES)	inhibition
CCOC(=O)C(O)(c1ccc(NC(=O)c2ccco2)c(OC)c1)C(F)(F)F (stereo not given)	-1.67%
CC[C@H]1CC2CN3CCc4c([nH]c5ccccc45)C(C(=O)OC)(C2)C13 (stereo not given in full)	-1.66%
COc1cc(Cn2c(N)c(C(=O)NCc3ccco3)c3nc4ccccc4nc32)cc(OC)c1OC	54% (active)
COC(=O)C1=C(c2ccccc2)C[C@@H]2CC[C@H]1N2C(=O)NCc1ccco1	1.27%
C/C(=N/O)c1ccc2ccc3ccccc3c2c1	4.2%
